# Shown is part of a subset that was picked to be rich in the strongest signals.
# How the values were obtained:
# Assay in all cases: glycan array binding signal (z-score within array); higher = stronger binding
# Conditions in all cases: glycan notation: IUPAC condensed, linker removed
# [1] = target: Fuc(a1-2)Gal(b1-3)GalNAc(a1-3)[Fuc(a1-2)]Gal(b1-4)GlcNAc
# Summary of the method: (§1)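 The Consortium for Functional Glycomics database supplied 3228 glycan arrays, of which those lacking an available protein sequence were dropped. The binding signal, a within-array Z-score, was averaged across arrays of the same protein sequence and across linkers. Negative scores can be read as non-binding.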
# [2] = target: Fuc(a1-2)Gal(b1-3)GalNAc(b1-3)Gal(a1-4)Gal(b1-4)Glc
# Summary of the method: as §1
# [3] = target: Fuc(a1-2)Gal(b1-3)GlcNAc(b1-3)[Neu5Ac(a2-6)Gal(b1-4)GlcNAc(b1-6)]Gal(b1-4)Glc
# Summary of the method: as §1
# [4] = target: Fuc(a1-2)Gal(b1-4)GlcNAc(b1-3)Gal(b1-4)GlcNAc(b1-2)Man(a1-3)[Fuc(a1-2)Gal(b1-4)GlcNAc(b1-3)Gal(b1-4)GlcNAc(b1-2)Man(a1-6)]Man(b1-4)GlcNAc(b1-4)GlcNAc
# Summary of the method: as §1
# [5] = target: Fuc(a1-2)Gal(b1-4)GlcNAc(b1-6)GalNAc
# Summary of the method: as §1
# [6] = target: Fuc(a1-2)[Gal(a1-3)]Gal(b1-4)GlcNAc(b1-3)GalNAc
# Summary of the method: as §1
# [7] = target: Fuc(a1-2)[Gal(a1-3)]Gal(b1-4)GlcNAc(b1-3)[Fuc(a1-2)[Gal(a1-3)]Gal(b1-4)GlcNAc(b1-6)]GalNAc
# Summary of the method: as §1
# [8] = target: Fuc(a1-2)[GalNAc(a1-3)]Gal(b1-3)GlcNAc(b1-2)Man(a1-3)[Fuc(a1-2)[GalNAc(a1-3)]Gal(b1-3)GlcNAc(b1-2)Man(a1-6)]Man(b1-4)GlcNAc(b1-4)[Fuc(a1-6)]GlcNAc
# Summary of the method: as §1
# [9] = target: Fuc(a1-2)[GalNAc(a1-3)]Gal(b1-4)GlcNAc(b1-3)GalNAc
# Summary of the method: as §1
# [10] = target: Fuc(a1-2)[GalNAc(a1-3)]Gal(b1-4)[Fuc(a1-3)]GlcNAc
# Summary of the method: as §1
# [11] = target: Fuc(a1-3)[Gal(b1-4)]GlcNAc(b1-2)Man(a1-3)[Fuc(a1-3)[Gal(b1-4)]GlcNAc(b1-2)Man(a1-6)]Man(b1-4)GlcNAc(b1-4)[Fuc(a1-6)]GlcNAc
# Summary of the method: as §1
# [12] = target: Fuc(a1-3)[Gal(b1-4)]GlcNAc(b1-6)[Gal(b1-3)GlcNAc(b1-3)]Gal(b1-4)Glc
# Summary of the method: as §1
# [13] = target: Fuc(a1-3)[GalNAc(b1-4)]GlcNAc6S
# Summary of the method: as §1
# [14] = target: Gal(b1-3)[Fuc(a1-4)]GlcNAc(b1-2)Man
# Summary of the method: as §1
# [15] = target: Gal(b1-3)[Neu5Ac(a2-6)]GalNAc
# Summary of the method: as §1
# [16] = target: Gal(b1-3)[Neu5Ac(b2-6)]GalNAc
# Summary of the method: as §1
# [17] = target: Gal(b1-4)GlcNAc(b1-2)Man(a1-3)[GlcNAc(b1-4)][Gal(b1-4)GlcNAc(b1-2)Man(a1-6)]Man(b1-4)GlcNAc(b1-4)GlcNAc
# Summary of the method: as §1
# [18] = target: Gal(b1-4)GlcNAc(b1-2)[Gal(b1-4)GlcNAc(b1-6)]Man(a1-6)[Gal(b1-4)GlcNAc(b1-2)Man(a1-3)]Man(b1-4)GlcNAc(b1-4)[Fuc(a1-6)]GlcNAc
# Summary of the method: as §1
# [19] = target: Gal(b1-4)GlcNAc(b1-3)Gal(b1-4)GlcNAc(b1-2)[Gal(b1-4)GlcNAc(b1-3)Gal(b1-4)GlcNAc(b1-6)]Man(a1-6)[Gal(b1-4)GlcNAc(b1-3)Gal(b1-4)GlcNAc(b1-2)Man(a1-3)]Man(b1-4)GlcNAc(b1-4)GlcNAc
# Summary of the method: as §1
# [20] = target: Gal(b1-4)GlcNAc(b1-3)Gal(b1-4)GlcNAc(b1-3)Gal(b1-4)GlcNAc(b1-3)Gal(b1-4)GlcNAc(b1-3)Gal(b1-4)GlcNAc(b1-3)Gal(b1-4)GlcNAc(b1-2)Man(a1-3)[Gal(b1-4)GlcNAc(b1-3)Gal(b1-4)GlcNAc(b1-3)Gal(b1-4)GlcNAc(b1-3)Gal(b1-4)GlcNAc(b1-3)Gal(b1-4)GlcNAc(b1-3)Gal(b1-4)GlcNAc(b1-2)Man(a1-6)]Man(b1-4)GlcNAc(b1-4)GlcNAc
# Summary of the method: as §1
# [21] = target: Gal(b1-4)GlcNAc(b1-3)Gal(b1-4)GlcNAc(b1-3)[Gal(b1-4)GlcNAc(b1-3)Gal(b1-4)GlcNAc(b1-6)]GalNAc
# Summary of the method: as §1
# [22] = target: Gal(b1-4)GlcNAc(b1-3)Gal(b1-4)[Fuc(a1-3)]GlcNAc(b1-3)Gal(b1-4)[Fuc(a1-3)]GlcNAc
# Summary of the method: as §1
# [23] = target: Gal(b1-4)GlcNAc(b1-3)[GlcNAc(b1-6)]Gal(b1-4)GlcNAc
# Summary of the method: as §1
# Gal3S(b1-3)GalNAc = target: Gal3S(b1-3)GalNAc
# Summary of the method: as §1
binder,measurement,setting,value
ClecSol-Fc (Cryptosporidium parvum) (protein) CPEGWISNGEKTRCFKLVTFDRPRTFSHGFKACNDLGGTEVETRRRNGSKETNEYPVTLASVYKLSDEEAIRRTLVEQGDIHKTANGCFVGLRKYAFFRYPPGWYWIDSGSPVSVRDSEINWTSSYNASWLLRFKFPFEKCGFFDIGGLGRRPCWLIDSELSCAVCGTVAYDSGGLNPNKYSELIKQTDEIISKEPKLDLPGYNNLNCTDAWENNLSVGLCQNVSNILDSAWSSYQSSLNFPSINFNWKEDSTNEGGDQVYHNSYLDLPRYKQKKTFYWDQDPGTIPALSDEMKLIGLSAQPTYHPLDRSSSGSFESDSTESGRANEERNDTLEEMIYKQSSDSIEDILVPVTKPIFSDYSSIGRNSGVEEVYSSNVSTISSKGVVFPNTTTSSDNDFTKNNPANSSKHTSTSTTTNTTTTTTRTTTTTTTTTTTTTTTTTTTTETTTTKKSTTATKNTTTT,glycan array binding signal (z-score),[1],0.031
same,glycan array binding signal (z-score),[2],-0.029
same,glycan array binding signal (z-score),[3],-0.161
same,glycan array binding signal (z-score),[4],-0.154
same,glycan array binding signal (z-score),[5],0.51
same,glycan array binding signal (z-score),[6],0.003
same,glycan array binding signal (z-score),[7],0.705
same,glycan array binding signal (z-score),[8],-0.242
same,glycan array binding signal (z-score),[9],-0.169
same,glycan array binding signal (z-score),[10],-0.281
same,glycan array binding signal (z-score),[11],0.593
same,glycan array binding signal (z-score),[12],0.068
same,glycan array binding signal (z-score),[13],-0.242
same,glycan array binding signal (z-score),[14],-0.208
same,glycan array binding signal (z-score),[15],-0.235
same,glycan array binding signal (z-score),[16],-0.149
same,glycan array binding signal (z-score),[17],-0.166
same,glycan array binding signal (z-score),[18],-0.266
same,glycan array binding signal (z-score),[19],0.543
same,glycan array binding signal (z-score),[20],-0.15
same,glycan array binding signal (z-score),[21],-0.114
same,glycan array binding signal (z-score),[22],-0.22
same,glycan array binding signal (z-score),[23],-0.01
same,glycan array binding signal (z-score),Gal3S(b1-3)GalNAc,-0.101

# — the supplement of paper PMC8728848
